Assay results from the supplement of paper PMC10681739.

The sequences below were run against T1, ETS1 (UniProt P14921) (assay: TF binding intensity (PBM fluorescence), negative control probe (arbitrary fluorescence units); higher = stronger binding).
T1 sequence: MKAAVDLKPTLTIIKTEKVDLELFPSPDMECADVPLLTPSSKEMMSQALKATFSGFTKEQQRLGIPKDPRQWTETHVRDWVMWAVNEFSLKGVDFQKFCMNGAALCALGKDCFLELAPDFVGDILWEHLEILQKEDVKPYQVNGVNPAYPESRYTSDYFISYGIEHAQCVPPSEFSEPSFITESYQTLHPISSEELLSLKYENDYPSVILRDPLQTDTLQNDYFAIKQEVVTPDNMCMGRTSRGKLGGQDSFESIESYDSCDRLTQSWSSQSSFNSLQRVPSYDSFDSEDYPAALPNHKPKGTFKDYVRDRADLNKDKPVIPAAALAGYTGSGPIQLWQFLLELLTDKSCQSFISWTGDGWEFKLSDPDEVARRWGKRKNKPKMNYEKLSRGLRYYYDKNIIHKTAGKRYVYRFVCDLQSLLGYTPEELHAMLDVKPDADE
Procedure: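 gcPBM negative-control 36-bp genomic probes lacking TF binding sites. Each was incubated with recombinant human ETS1 or RUNX1 alone and detected by antibody fluorescence. Values are medians over replicate spots (4 spots for the ETS1-RUNX1 arrays, 3 for the ETS1-ETS1 array). The probes sit in constant array flanks that are not printed.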

In order of rising TF binding intensity:
1. ACTGGCTAAGGTCTCTCCTGACCTGATTCCATTCTT (protein concentration 10 nM)  97.3
2. ATGGCTGGGTCAGAGCGGCCTGTCAGCCCGGCTGGA (protein concentration 10 nM)  98
3. CTGGGGTGGCGCCAGCCTTATTATGACTAACCATGA (protein concentration 10 nM)  105
4. AGTATGAGTTTGAATACACAGAACCTTTCTCATTCT (protein concentration 10 nM)  106
5. TCCAGAATTGCAAGGTCTGGGGAGCTGGGTGCCACA (protein concentration 10 nM)  107
6. CAGAGGGGGCCTCTGGGGCAGCGGTGCTGGGAGCGG (protein concentration 10 nM)  109
7. TAAATAAATAAACACTTTAGCACATTGACTTTAGAG (protein concentration 10 nM)  111
8. TGGGACCTCCAGCATATGACAGTGGACTAAGGACTG (protein concentration 10 nM)  113
9. TTTCAGAGGGAAAAGAATTTTGCCGTTCGCGTTCGA (protein concentration 10 nM)  113
10. AGGTGATATCTATCCCTTTCATTTCTTCTGAACAGG (protein concentration 10 nM)  114
11. AAACTAATCAGAATTTAACATCATACATAAATGGCA (protein concentration 10 nM)  116
12. TCCTTTTGCTATACAGACCCCAGAACTCCTGAATGG (protein concentration 10 nM)  119
13. GATGTGGCCTATAGGGATCCTTCACTTAGGCATGAG (protein concentration 10 nM)  121
14. CTACACATTTTAAAGAAAGAGACCACAGTTCTTTAT (protein concentration 10 nM)  122
15. CCTGAGGCCTGCCCCAGTCACCTGTATTTACCCTGC (protein concentration 10 nM)  122
16. ATAAAGTACATTAATTCATTCATCCAGCAAGAGTGT (protein concentration 10 nM)  122
17. AGTTTCACTGCCCTAAAAATCCTCCGTGCGCCGCCT (protein concentration 10 nM)  123
18. CAAAATGCTTAAAAGGTAACTTGACTCTTTGTTTGG (protein concentration 10 nM)  123
19. CATAGTTGCACCTGGTCTACTTTGCTGTCAATTTGT (protein concentration 10 nM)  126
20. GGGGCCTCGAAGGTCCTCCTGGACTGCAAGAGAGGA (protein concentration 10 nM)  131
21. CATGAAGAATATAGCATTGTTTTGTATATGTTTTAA (protein concentration 10 nM)  131
22. CGTTCGTTCGACAGCTCTTGTGGTAAACAGCGTCAA (protein concentration 10 nM)  132
23. CAGGCAGCATCTGGGGGTGTGTGGGTTTGGCAAGCT (protein concentration 10 nM)  134
24. CTTATTATTAATGGTCATTAGCCACAGTCACCACCA (protein concentration 10 nM)  137
25. GACCACAGGGACCCATGCCAGTCAGATAAAAATAAC (protein concentration 10 nM)  141
26. TCTCTCTGCTCTGTGAACTCTAGCTGTCTTGGCTTC (protein concentration 10 nM)  142
27. GTTTCTTATAAGCAGAAACACTAACAAAGGACAGCG (protein concentration 10 nM)  146
28. CCGGGCCGCTGCGGGCTCCCCAGCTCCCCACAGATC (protein concentration 10 nM)  147
29. AATGAATCTGCATGAATAAAAGGGTCAACACAGCAG (protein concentration 10 nM)  147
30. CCGACACTCCATGAGTTAGTTCAGTCCTCTGACACC (protein concentration 10 nM)  150
31. CTTCAAAGGCCCCGCATTAGCTGGGGTCGATCCAGA (protein concentration 10 nM)  154
32. CTCCACGACCCTGAAACTAGAACAAGACCTCTCCTC (protein concentration 10 nM)  165
33. CTGGATTTCTGTACTTTGGTTGGCTTATATTACATC (protein concentration 10 nM)  171
34. TCCTCTGGTCTCTAAACCACAGCCTCCACCAGCAAC (protein concentration 1 nM)  442
35. TAGGGAATGGTGAGCTGTGGTTTGTGGCTTCATGGA (protein concentration 1 nM)  443
36. CCCAATCTGTAACAACCCACATCTGTTCCTTATTTG (protein concentration 1 nM)  466
37. GTGTGTGAGCGTGTACCCACAATGTGTAACTTAATT (protein concentration 1 nM)  484
38. TTGGGACCAATTTGACCCACAAACCCTGAAAAAGAG (protein concentration 1 nM)  497
39. ACTTAGGTCTCTGTTACCACCATGAAACAATTTAGT (protein concentration 1 nM)  545
40. CACAATAAAGCCGCAACCGCAGGAGGCAGAAGGGTG (protein concentration 1 nM)  793
